Screens deposited in PubChem by National Center for Advancing Translational Sciences (NCATS).
ATXN2 expr inh: Primary qHTS for Inhibitors of ATXN expression; HEK-293 ATXN2-luciferase reporter, luminescence, 24 h; Potency, µM (titrated, usually from 57 µM), for the others: at the highest dose activity change, negative = inhibition, usual class: inhibitors; 360,000 tested, 0.72% active; AID 1745845, 2022; note: % is set by controls: 0 for no effect and ±100 for the full control effect; nearly all actives have a fitted effect of over 55% in size
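ATXN2-luciferase reporter cells (luciferase flanked by upstream and downstream ATXN2 gene portions) were treated 24 h at 37 °C with compounds at up to 57 uM. SteadyGlo luminescence gave expression; GF-AFC fluorescence gave viability.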
HepG2 tox: qHTS for Inhibitors of TGF-b: Cytotox Counterscreen | 410,000 tested, 0.76% active | HepG2 CAGA-GFP viability, ATP luminescence, 18 h | Potency, µM (highest dose often 46.1 µM), for inactives: at the highest dose activity change, negative = cytotoxicity, actives largely listed as cytotoxic
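CellTiter-Glo luminescence gave cytotoxicity after 18 hours at 37 degrees C. The cells were HepG2 CAGA-GFP in 1% FBS DMEM, stimulated with 500 pg/mL TGF-beta after compound addition. %Activity was normalised to no-cell wells (complete cell-killing) and DMSO (no toxicity), and curves were fitted and classified.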
S2 tox: Viability Counterscreen for Primary qHTS for Inhibitors of ATXN expression; S2 cells (HEK-293 line with an ATXN2-luciferase reporter) viability, CellTiter-Fluor protease fluorescence, 24 h; Potency, µM (series often up to 56.7 µM), most hits filed as cytotoxic; 400,000 tested, 0.49% active; AID 651635, 2014; note: nearly all actives have a fitted effect of over 40% in size
TGFb SMAD3 inh: qHTS for Inhibitors of TGF-b | Potency, µM (doses to about 46.1 µM), for inactives: top-dose activity, negative = inhibition, actives largely listed as inhibitors | 410,000 tested, 1.2% active | HepG2 CAGA-GFP TGF-b/SMAD3 reporter, GFP fluorescence, 18 h; TGF-beta stimulated, 500 pg/mL final | AID 588855, 2011; note: % is set by controls: 0 for no effect and ±100 for the full control effect; nearly all actives have a fitted effect of over 65% in size
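TGF-beta reporter screen: HEPG2 CAGA-GFP, 1% FBS, 500 pg/mL TGF-beta final, 18 h; per-cell GFP summed per well; curves fitted and categorized by class.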
Numbers without * were called inactive; i = inactive; ? = inconclusive; · = not tested or not shown; ! = a repeat was not active; [ ] = dose if it differs, or a comment. This is a sample that favours compounds with a hit; in the whole collection about 2.3% have one here. Calls come from the whole dose curve; as a rule, active = well fitted curve in the direction sought with a large enough effect; inconclusive = small, poorly fitted or top-dose-only effect, or another doubt; inactive = no such curve, though single readings can be large; an effect the other way counts as inactive or inconclusive. Potency is the fitted concentration of half-maximal effect.

SMILES | ATXN2 expr inh | HepG2 tox | S2 tox | TGFb SMAD3 inh
Cc1ccc(NC(=O)c2nc[nH]c2C(=O)N[C@@H](C)c2ccccc2)cc1 | ? | -18.1% | ? | ?
CCOC(=O)c1ccc2ncc(C(=O)OCC)c(Nc3ccc(N4CCOCC4)cc3)c2c1 | 22.4µM* | -32.4% | ? | ?
COCCNC(=S)N/N=C(\C)c1ccc(Cl)c(Cl)c1 | 14.6% | -58.2% | i | 8.91µM*
COc1ccnc2[nH]cc(C(=O)C(=O)N3CCN(C(=O)c4ccccc4)C[C@@H]3C)c12 | -0.6% | · | · | ·
COC(=O)C1=C(C)NC(COC(N)=O)=C(C(=O)OC(C)C)C1c1cccc(Cl)c1Cl (centres undefined) | -28.9% | · | ? | ·
O=C(Nc1ccccc1)Nc1ccc2ncoc2c1 | 43.7% | 0.251µM* | · | 1.2%
Clc1ccc(OCCOCCNCc2ccccc2)cc1Cl | · | -64.3% | i | 11.2µM*
CCOC(=O)c1cnc2ccc(OCC)cc2c1NCCc1ccc(OC)c(OC)c1 | · | -47.9% | · | 12.6µM*
CN1CCN(c2ccc(NC(=O)c3ccc(-c4ccc(Br)cc4)o3)cc2)CC1 | ? | 22.4µM* | ? | ?
COc1ccc(C[C@H]2CN3C(=NC[C@@H]3C(C)C)N2C[C@H](C)NC(=O)c2ccc(C)c(Br)c2)cc1 | ? | -57.8% | 17.8µM* | ?
Cc1ccc2nc(-c3ccc(NC(=S)NC4CC(C)(C)NC(C)(C)C4)cc3)sc2c1 | 6.8% | 12.6µM* | ? | ?
CCOC(=O)C1CCCN(C(=O)c2cnn(-c3ncc4c(n3)-c3ccccc3CCC4)c2C2CC2)C1 (centres undefined) | · | · | i | ·
NCCNc1cc(N2CCCC2)ccc1[N+](=O)[O-] | -32.7% | -6.0% | ? | -17.3%
O=S(=O)(O)c1cc(O)c2c(O)c(N=Nc3cc(Cl)ccc3O)c(S(=O)(=O)O)cc2c1 | ? | -31.2% | 8.91µM* | -20.2%
C1=CN2CC=Cc3cc(/C=C/c4ccnc5ccccc45)cc(c32)C1 | · | -20.2% | · | 125.5%
CCCOc1ccc2cc(-c3ccccn3)c(=O)oc2c1 | 3.55µM* | -60.8% | i | -18.3%
CCOc1ccc2[nH]c(=O)c(CN(CCN3CCCC3)C(=S)Nc3ccccc3OCC)cc2c1 | -33.7% | 14.1µM* | ? | 15.8µM*
Cc1cc(Cl)cc(C)c1OCCNCc1ccccc1 | -23.0% | -43.5% | i | -18.0%
CCOc1ccccc1NC(=O)c1nc(SCc2ccccc2F)ncc1Cl | · | 6.0% | · | 7.2%
C=C1C=C(C(F)F)n2ncc(C(=O)NCCc3ccc(Cl)cc3)c2N1 | · | -25.3% | · | -18.4%
COc1ccccc1N=Nc1nc(-c2ccccc2)c(-c2ccccc2)[nH]1 | -9.2% | -42.9% | 35.5µM* | ?
CCN(C(=O)c1cc2c(s1)-c1c(C)cccc1OC2)c1ccccc1F | 11.3% | -4.9% | i | ?
C[C@H](c1ccccc1)N1C[C@H](COCc2ccccc2)Oc2cc(N3CC[C@@H](N(C)C)C3)ccc2S1(=O)=O | 3.5% | · | i | ·
CNc1nc(Nc2ccc(C)c(Cl)c2)c2cnn(C)c2n1 | -26.0% | -15.9% | i | -23.3%
COc1ccc2c(c1)[nH]c1c(N3CCSCC3)ncnc12 | ? | -29.6% | i | 0.0%
SMILES | ATXN2 expr inh | HepG2 tox | S2 tox | TGFb SMAD3 inh
C1=Cc2ccccc2/C1=C\c1ccc2c(c1)OCO2 | · | -26.2% | · | -9.6%
Cc1cccc(CS(=O)(=O)c2ncc(Cl)c(C(=O)NCc3ccccc3)n2)c1 | · | 3.55µM*! | · | 3.16µM*
NC(=S)N/N=C1\CCOc2ccc(Cl)cc21 | · | -58.3% | · | 8.91µM*
CCOC(=O)c1c2c(n(Cc3ccccc3)c1C)C(=O)C(=O)c1ccccc1-2 | 18.9µM* | -106.3% | 15µM* | ?
CCOC(=O)C1=C(CN2CCN(c3ccc(Cl)cc3)CC2)NC(=O)NC1c1ccc(F)cc1 (centres undefined) | 6.1% | -39.1% | i | 15.8µM*
Cc1ccccc1CN1CCc2nnc(C(C)NC(=O)C3CCN(C)CC3)n2CC1 (centres undefined) | · | · | i | ·
C#CCOCCOCCOCCNc1nc(N2CCN(C(=O)CCCCCCCCCCNC(=O)[C@H](CCC(=O)O)n3cc(CCCCCN)nn3)CC2)nc(N2CCN(C(=O)CCCCCCCCCCNC(=O)[C@@H]([C@H](C)O)n3cc(C)nn3)CC2)n1 | -5.4% | -24.9% | i | -4.8%
O=C(C[n+]1cccc(Br)c1)c1ccc(I)cc1 | · | -14.5% | · | -0.6%
COc1cc(-c2c(-c3ccc4c(c3)OCO4)noc2-c2ccsc2)cc(OC)c1OC | · | 14.3% | · | 0.5%
Cc1ccc(C(C)C)c(OCc2ccc(C(=O)N/N=C/c3ccc(O)c(O)c3)cc2)c1 | ? | -74.3% | i | ?
CCCC(=O)NC(c1ccc2c(c1)OCO2)c1cc(Cl)c2cccnc2c1O (centres undefined) | 8.91µM* | -7.3% | i | ?
COc1ccc(OC)c2c1C(=O)C(Cl)=C(Cl)C2=O | 7.08µM* | -102.9% | 7.94µM* | 3.16µM*
O=C(CCl)Nc1c(C(=O)Nc2ccc3c(c2)OCCO3)oc2ccccc12 | -33.4% | 15.8µM* | ? | ?
CCCCNc1c(-c2ccc(SC3CCCCC3)c(OC)c2)nc2ccc(C)cn12 | ? | 8.91µM* | ? | ?
CC(=O)Nc1ccc(NC(=O)c2nc(SCc3ccccc3F)ncc2Cl)cc1 | · | -47.9% | · | 0.2%
COC(=O)[C@@H]1CCCN1C(=O)c1c(OC)cc(=O)n2c1CCN(Cc1ccc3nsnc3c1)CC2 | · | · | i | ·
CCCn1c(C2CCCN2c2nc(-c3cccc(Br)c3)cs2)nc2ccccc21 (centres undefined) | 0.0% | -30.1% | 22.4µM* | ?
CC(=O)Nc1cccc(-c2cnc(N)c(C(=O)c3cccnc3)n2)c1 | ? | -12.8% | ? | 10µM*
C/C(=N\NC(=O)c1ccc(Br)cc1)C1C(=O)c2ccccc2C1=O | -30.7% | -79.4% | · | ?
COc1ccccc1NC(=O)c1nc(SCc2ccccc2F)ncc1Cl | · | 4.4% | · | 5.1%
CC1(Cc2ccc(C(F)(F)F)o2)C(=O)Nc2cc(-c3ccc(F)cc3F)ccc21 (centres undefined) | ? | 20µM* | ? | ?
O=S(=O)(Nc1ccc(F)c(C(F)(F)F)c1)c1ccc(N2CCCCS2(=O)=O)cc1 | -27.0% | -24.7% | i | 10µM*
CC(C)(C)n1ncc2c(=O)n(Cc3cc(C(F)(F)F)ccc3Cl)cnc21 | · | -17.4% | · | 5.7%
C#Cc1ccccc1OCCCN1CCC(C(O)(c2ccccc2)c2ccccc2)CC1 | 31.6µM* | · | 39.8µM* | ·
COC(=O)C1=CN(Cc2cccs2)C=C(C(=O)OC)C1c1ccc(OC)cc1OC | -9.8%[11.3 µM] | 13.2% | · | 18.0%
SMILES | ATXN2 expr inh | HepG2 tox | S2 tox | TGFb SMAD3 inh
CCOc1ccc(NS(=O)(=O)c2ccc3[nH]c4c(c3c2)CCCCC4)cc1 | ? | -100.2% | ? | ?
Cn1nnnc1Sc1ncnc2scc(-c3cccc(Br)c3)c12 | 8.91µM* | -52.3% | 14.1µM* | ?
CCn1c(-c2ccccc2F)nc2cc(C(=O)N3CCCC(CO)C3)cc(NC(C)=O)c21 (centres undefined) | · | · | i | ·
CCc1ccc(/C=C/C(=O)c2cc(Br)ccc(=O)c2O)cc1 | 31.6µM* | -76.2% | ? | ?
CC1(Cc2cc(Cl)ccc2C(F)(F)F)C(=O)Nc2cc(C(F)(F)F)ccc21 (centres undefined) | -18.8% | 17.8µM* | ? | ?
O=[N+]([O-])c1ccc(N2CCCCC2)cc1NCCOc1ccccc1 | 20.8% | 4.0% | i | -13.1%
C=CCNc1nc(NCc2ccc(N(C)C)cc2)c2sc(-c3ccccc3)cc2n1 | -7.9% | 12.6µM* | ? | ?
